The list is not random: actives were taken first. Their share in the collection is about 1.7%.
eIF4E 4G PPI: eIF4E–eIF4G protein interaction inhibitors, primary screen, biochemical, uHTS, TR-FRET, eIF4GI fragment; Eukaryotic translation initiation factor 4E (Mus musculus) + Eukaryotic translation …; TR-FRET eIF4E-eIF4GI(517-606) binding, 2 h; inhibition, % at 21.7 µM; hit rate 0.37% among 220,000; AID 782, 2007;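 active = inhibition above about 30%, limit read from the data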;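 note: 0% = full FRET control wells and 100% = background wells lacking eIF4GI fragment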
PABP1 MLLE inh: inhibitors of PABP1 MLLE–PAM2 peptide binding, primary screen, biochemical, fluorescence polarization, FITC-PAM2, GST-MLLE. inhibition, % at 20 µM. hit rate 0.36% among 360,000. AID 588489, 2011; in the data active = inhibition above about 35%, passing the limit was not always enough;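 note: plate controls were DMSO wells with GST-MLLE for no effect and wells lacking GST-MLLE protein for full effect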
Target sequence (P11940 whole entry, looked up): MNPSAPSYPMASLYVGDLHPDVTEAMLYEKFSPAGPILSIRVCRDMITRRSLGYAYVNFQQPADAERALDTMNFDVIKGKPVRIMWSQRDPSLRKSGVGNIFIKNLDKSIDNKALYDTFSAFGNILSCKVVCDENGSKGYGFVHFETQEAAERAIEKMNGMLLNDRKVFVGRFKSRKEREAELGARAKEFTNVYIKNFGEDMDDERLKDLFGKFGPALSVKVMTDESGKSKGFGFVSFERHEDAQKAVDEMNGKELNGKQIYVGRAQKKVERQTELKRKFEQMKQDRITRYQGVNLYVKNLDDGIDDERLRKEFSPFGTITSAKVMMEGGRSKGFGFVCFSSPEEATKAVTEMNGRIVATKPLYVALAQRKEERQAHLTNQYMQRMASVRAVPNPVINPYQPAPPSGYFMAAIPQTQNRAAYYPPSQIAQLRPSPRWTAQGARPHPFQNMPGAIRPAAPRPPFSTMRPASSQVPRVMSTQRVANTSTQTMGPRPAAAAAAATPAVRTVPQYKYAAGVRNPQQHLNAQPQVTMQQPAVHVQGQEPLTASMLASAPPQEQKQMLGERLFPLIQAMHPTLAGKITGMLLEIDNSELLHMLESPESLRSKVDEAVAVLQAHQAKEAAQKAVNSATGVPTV
EBV gp42 block: Epstein-Barr virus gp42 inhibitors, primary screen, biochemical, uHTS, fluorescence polarization. Glycoprotein 42 (Epstein-Barr virus (strain AG876)), Q1HVG2. Fluorescence polarization binding assay, mP read-out. inhibition, % (tested at 21.74 µM). hit rate 0.42% among 220,000. AID 1085, 2008; in the data active = inhibition above about 50%
PABP FP inh: PABP poly(A) RNA binding inhibitors, primary screen, biochemical, fluorescence polarization, uHTS; Polyadenylate-binding protein 1 (Homo sapiens), P11940; calls only at 35 µM; hit rate 1% among 290,000;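 note: calls also rest on retests at 20 µM and on dose response follow-up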
eIF4H inh: human eIF4H binding inhibitors, primary screen, translation initiation inhibitor project, biochemical, uHTS, fluorescence polarization; Eukaryotic translation initiation factor 4H (Homo sapiens), Q15056; eIF4H fluorescence polarization binding assay; inhibition, % at 35 µM; hit rate 0.94% among 290,000;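 note: calls also rest on retests at 20 µM and on dose response follow-up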
Numbers without * were called inactive; [ ] = remark or other dose. Unless noted, the rule behind the calls is not given here.

What do the screens show for `C=CCNC(=O)COC(=O)c1c2c(nc3ccccc13)CCC2`?
PABP1 MLLE inh: -8.0; PABP FP inh: active; eIF4H inh: 58.6*

What do the screens show for `CC(C)NCC(=O)Nc1c2c(nc3ccccc13)CCC2`?
eIF4E 4G PPI: 31.0*; PABP1 MLLE inh: 3.2; EBV gp42 block: -11.7; PABP FP inh: inactive; eIF4H inh: 16.3

Results for Cn1c(=O)[nH]c2cc(Cl)cnc21 ?
eIF4E 4G PPI: -2.1; PABP1 MLLE inh: 47.1*; EBV gp42 block: 63.4*; PABP FP inh: inconclusive; eIF4H inh: inconclusive

Results for COc1cc(NC(=O)C2CCN(S(=O)(=O)c3ccc4[nH]c(=O)oc4c3)CC2)cc(OC)c1 ?
PABP1 MLLE inh: -8.3; PABP FP inh: inactive; eIF4H inh: -2.6

How did CCCn1c2ccccc2c2cnn(CC(=O)N3CCN(C4CCCCC4)CC3)c(=O)c21 do in these assays?
PABP1 MLLE inh: 3.5; PABP FP inh: inactive; eIF4H inh: -3.5

How did CC(C)C/C(O)=C/c1nc2cc(Cl)ccc2oc1=O do in these assays?
eIF4E 4G PPI: -0.4; PABP1 MLLE inh: 13.1; EBV gp42 block: -15.4; PABP FP inh: active; eIF4H inh: 78.8*

Results for Cc1cc(C)c2c(n1)sc1c(O)cc(=O)[nH]c12 ?
eIF4E 4G PPI: -1.9; PABP1 MLLE inh: 0.2; EBV gp42 block: -6.0; PABP FP inh: inactive; eIF4H inh: 43.2

What do the screens show for `CC(NC(=O)c1ccccc1)C(=O)OCn1nnc2ccccc2c1=O` (configuration not stated)?
PABP1 MLLE inh: -1.0

What do the screens show for `CN(CC(=O)Nc1ccc2c(c1)OCCO2)S(=O)(=O)c1cccc2cccnc12`?
eIF4E 4G PPI: 0.7; PABP1 MLLE inh: -3.2; EBV gp42 block: 7.9; PABP FP inh: inactive; eIF4H inh: -1.7

What do the screens show for `CCC1(C)Cc2nc3sc(C(=O)O)c(N)c3cc2CO1` (configuration not stated)?
eIF4E 4G PPI: -1.7; PABP1 MLLE inh: -5.9; EBV gp42 block: -13.6; PABP FP inh: active; eIF4H inh: 12.5*

Results for CCS(=O)(=O)c1ccc2oc(Nc3ccc(C(C)C)cc3)nc2c1 ?
eIF4E 4G PPI: 43.7*; PABP1 MLLE inh: 36.1; EBV gp42 block: -8.0; PABP FP inh: inactive; eIF4H inh: -2.9

How did Cc1cccc(C2(c3cccc(C)c3)CC2C(=O)Nc2ccc([N+](=O)[O-])cc2O)c1 (configuration not stated) do in these assays?
eIF4E 4G PPI: -3.6; PABP1 MLLE inh: -9.6; EBV gp42 block: 1.3; PABP FP inh: inactive; eIF4H inh: -5.3

What do the screens show for `CCOC(=O)c1c(C)[nH]c(C)c1S(=O)(=O)NCc1ccccc1OCC`?
PABP1 MLLE inh: 0.2; PABP FP inh: inactive; eIF4H inh: -0.9

What do the screens show for `CC(C)CN1C(=O)C(=O)N(CC(=O)N2CCN(c3ccccc3)CC2)C1=O`?
PABP1 MLLE inh: 6.4

How did CCOC(=O)c1c(NC(=S)Nc2ccc(Cl)cc2)sc(C)c1C do in these assays?
eIF4E 4G PPI: 1.7; PABP1 MLLE inh: 33.4; EBV gp42 block: -5.6; PABP FP inh: inactive; eIF4H inh: 1.8

What do the screens show for `CCCCc1c(C)nc(N2CCCC2)[nH]c1=O`?
eIF4E 4G PPI: -2.5; PABP1 MLLE inh: 1.0; EBV gp42 block: 15.3; PABP FP inh: inactive; eIF4H inh: 64.9*

Results for O=C(COc1cccc(Oc2ccccc2)c1)Nc1ccc(SC(F)F)cc1 ?
eIF4E 4G PPI: -13.2; PABP1 MLLE inh: -14.4; EBV gp42 block: -2.9; PABP FP inh: inactive; eIF4H inh: 7.1

How did CN(C1CCCCC1)S(=O)(=O)c1ccc(S(=O)(=O)N2CCCC2)cc1 do in these assays?
eIF4E 4G PPI: -2.3; PABP1 MLLE inh: -5.1; EBV gp42 block: -8.9; PABP FP inh: inactive; eIF4H inh: -4.1

Results for CC1CC(C)CN(C(=O)CCc2ccccc2)C1 (configuration not stated) ?
eIF4E 4G PPI: -1.0; PABP1 MLLE inh: 1.3; EBV gp42 block: 0.9; PABP FP inh: inactive; eIF4H inh: active

Results for COc1ccc2nc(NC(=O)CSC3=NCCS3)sc2c1 ?
eIF4E 4G PPI: -1.0; PABP1 MLLE inh: 31.8; EBV gp42 block: -8.1; PABP FP inh: inactive; eIF4H inh: -12.5

Results for O=C(CSc1nnc(-c2ccco2)o1)c1ccccc1Cl ?
eIF4E 4G PPI: 0.3; PABP1 MLLE inh: -11.7; EBV gp42 block: -9.2; PABP FP inh: inactive; eIF4H inh: -2.0

What do the screens show for `CC(C)CN1C(=O)c2ccc(C(=O)Nc3ccc(O)cc3C(=O)O)cc2C1=O`?
PABP1 MLLE inh: -1.8; PABP FP inh: inactive; eIF4H inh: 1.3

What do the screens show for `O=c1[nH]c(Nc2ccc(F)cc2)cc2ccccc12`?
eIF4E 4G PPI: -2.0; PABP1 MLLE inh: 1.6; EBV gp42 block: 16.7; PABP FP inh: active; eIF4H inh: 21.2

Results for CCSc1ccc2nnc(-c3cccc(F)c3)n2n1 ?
eIF4E 4G PPI: 55.6*; PABP1 MLLE inh: -12.4; EBV gp42 block: -38.5; PABP FP inh: inactive; eIF4H inh: 1.8

How did O=C(NC(=S)NC1CCSC1=O)c1ccccc1 (configuration not stated) do in these assays?
eIF4E 4G PPI: -4.1; PABP1 MLLE inh: 26.4; EBV gp42 block: -0.9; PABP FP inh: inactive; eIF4H inh: -5.8

How did C/C(=N/NC(=O)c1cc2ccccc2cc1O)C1C(=O)c2ccccc2C1=O do in these assays?
eIF4E 4G PPI: 3.0; PABP1 MLLE inh: -36.0; EBV gp42 block: -8.6; PABP FP inh: active; eIF4H inh: 45.0

What do the screens show for `C(=N\NC1=Nc2cccc3cccc1c23)/c1ccccc1`?
eIF4E 4G PPI: 4.0; PABP1 MLLE inh: -69.4; EBV gp42 block: 147.7*; PABP FP inh: inactive; eIF4H inh: inconclusive

What do the screens show for `Cc1cccc(OCC(=O)Nc2ccc3c(C)cc(=O)oc3c2)c1`?
eIF4E 4G PPI: 0.4; PABP1 MLLE inh: -21.2; EBV gp42 block: -23.0; PABP FP inh: active; eIF4H inh: 78.2*

How did CCCCCCCc1c(C)nc(N2CCOCC2)[nH]c1=O do in these assays?
eIF4E 4G PPI: 4.1; PABP1 MLLE inh: -8.8; EBV gp42 block: 4.3; PABP FP inh: inactive; eIF4H inh: -1.2

What do the screens show for `CCc1ccc(N2CC(C(=O)Nc3ccc(S(=O)(=O)N4CCOCC4)cc3)CC2=O)cc1` (configuration not stated)?
PABP1 MLLE inh: -15.4

Results for Cc1ccc(NC(=O)CN(C)CC(=O)Nc2ccccc2C#N)cc1 ?
eIF4E 4G PPI: -4.7; PABP1 MLLE inh: 15.2; EBV gp42 block: 9.1; PABP FP inh: inactive; eIF4H inh: active

Results for CCOC(=O)c1c(C)oc2c1c(C=NCCO)c(O)c1ccccc12 ?
eIF4E 4G PPI: 2.1; PABP1 MLLE inh: 51.7*; EBV gp42 block: -17.3; PABP FP inh: inactive; eIF4H inh: inconclusive
